Source: PubChem BioAssay
“And” between values parts separate entries of the source, which are not always exact repeats. Equal entries are not always repeated. The source made the active and inactive calls.

Assays:
[1] = test system: XIP peptide (Xip251-270) binding; assay: XIP fragment 251-270 binding compounds – biochemical, small-molecule microarray, fluorescence 635/667 nm, 0.1 µg/mL protein, primary screen (AID 1182); conditions: fluorescent protein binding, 635 nm, higher = more signal, called active from +8 up or from −8 down
[2] = test system: XIP peptide (Xip251-270); assay: compounds binding XIP fragment 251-270 – biochemical, small-molecule microarray, fluorescence 635/667 nm, 0.5 µg/mL protein, primary screen (AID 1183); conditions: fluorescence 635 nm, higher = more signal
[3] = blood-stage malaria parasite viability loss – strain 3D7, DAPI fluorescence, 100 nL, primary screen (AID 1184);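 further: parasites grown inside human red blood cells in medium with human serum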; conditions: P. falciparum 3D7 growth, 3 d, higher = more signal
[4] = biological target: Homeobox protein Hox-A13 (Mus musculus) (UniProt Q62424); assay: disruptors of Hoxa13 oligonucleotide interaction – biochemical, fluorescence polarization, labeled oligonucleotide, primary screen (AID 1185); conditions: Hoxa13:DNA binding, 15 min, higher = more signal, called active from +8 up or from −8 down
Homeobox protein Hox-A13 (Mus musculus), sequence (Q62424 whole entry, looked up): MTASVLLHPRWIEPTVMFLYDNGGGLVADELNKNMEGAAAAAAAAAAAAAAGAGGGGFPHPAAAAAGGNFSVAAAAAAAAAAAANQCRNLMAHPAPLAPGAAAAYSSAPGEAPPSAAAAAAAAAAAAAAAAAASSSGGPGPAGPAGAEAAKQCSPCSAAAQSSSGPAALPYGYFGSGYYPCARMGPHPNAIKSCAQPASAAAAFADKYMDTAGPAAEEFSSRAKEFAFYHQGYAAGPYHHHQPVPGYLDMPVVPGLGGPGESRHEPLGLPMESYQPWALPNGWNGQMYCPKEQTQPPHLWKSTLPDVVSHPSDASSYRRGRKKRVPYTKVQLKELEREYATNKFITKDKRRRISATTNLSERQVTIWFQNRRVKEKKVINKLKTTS

Row | Compound | composite z-score [1] | composite z-score [2] | z-score [3] | z-score [4]
1 | CCCNC(=O)OC[C@H]1O[C@H](CCON=C(C)CCC(=O)OC[C@H]2O[C@H](C#Cc3ccccc3)C=C[C@@H]2Oc2ccc(C)cc2)C=C[C@@H]1Oc1ccc(OC)cc1 | -0.238 (inactive) | -0.439 | -2.1 | -0.983 (inactive)
2 | COc1ccc(O[C@H]2C=C[C@@H](c3ccccc3)O[C@@H]2COC(=O)CCC(C)=NO[C@H](C)c2cn([C@H](CO)Cc3ccccc3)nn2)cc1 | 0.31 (inactive) and 0.164 (inactive) | 0.238 and 0.548 | -1.46 and -1.1 | -5.26 (inactive) and -4.59 (inactive)
3 | CO[C@H]1COC(=O)CC=C[C@H](C)[C@H](OC)COC(=O)[C@@H](C)COC(=O)CC=C[C@@H]1C | -0.205 (inactive) and 0.308 (inactive) | 0.602 and -0.337 | 0.298 and 0.795 | 0.397 (inactive) and 0.774 (inactive)
4 | CC(=O)OC[C@H]1O[C@H](C#CC(C)(C)C)C=C[C@@H]1OC(C)=O | 0.853 (inactive) | 0.575 | 1.32 | -2.75 (inactive)
5 | Cc1ccc(S(=O)(=O)N[C@H]2COC(=O)[C@@H](Cc3ccccc3)NC(=O)[C@@H](C)COC(=O)CC=C[C@@H]2C)cc1 | 0.124 (inactive) and 0.125 (inactive) | 0.174 and -0.0928 | -0.446 and -1.34 | 0.469 (inactive) and -3.02 (inactive)
6 | C[C@@H]1CC[C@H]2C(=O)NC[C@@H](O)CN2[C@H]1c1ccc(Br)cc1 | 0.21 (inactive) and 0.567 (inactive) | 0.22 and 0.889 | -0.601 and 0.863 | -2.22 (inactive) and -1.74 (inactive)
7 | CC(C)CON=C1C[C@@H](O)[C@@H](O)[C@@H]2[C@@H]3C(=O)N(c4cccc(Oc5ccccc5)c4)C(=O)[C@@H]3CC[C@H]12 | 0.0483 (inactive) | 0.741 | -0.638 | 0.875 (inactive)
8 | CC(C)CCN1CCc2nc(-c3ccccc3)c3c(c2C1)CO[C@@H](C)C3 | 0.105 (inactive) | 0.563 | 1.77 | -3.47 (inactive)
9 | COc1ccc(-c2ccc3c(n2)CCCN3CC(O)CN2CCCc3nc(-c4ccc(Br)cc4)ccc32)cc1 (configuration not stated) | 0.947 (inactive) and 1.14 (inactive) | 0.717 and 0.257 | -0.309 and 0.613 | -3.36 (inactive) and -1.95 (inactive)
10 | COC(=O)[C@H](C)NC(=O)CCC1CC(OC(=O)NCCc2ccc(F)cc2)CC2(CCCC(COC(=O)NCCCN3CCCC3=O)O2)O1 (some centres not stated) | 0.348 (inactive) | 0.683 | -1.9 | -4.1 (inactive)
11 | CCOC(=O)[C@H](Cc1ccccc1)NC(=O)CCC1CC(OC(=O)NCc2cccc3ccccc23)CC2(CCCC(COC(=O)NCCCN3CCCC3=O)O2)O1 (some centres not stated) | 0.684 (inactive) | 0.351 | -1.63 | -4.68 (inactive)
12 | Cc1ccc(S(=O)(=O)N[C@H]2COC(=O)[C@@H](C)COC(=O)[C@H](C)NC(=O)CC=C[C@H]2C)cc1 | 0.0287 (inactive) | -0.188 | -0.208 | -0.0362 (inactive)
13 | CCOC(=O)CCN1C(=O)[C@H]2[C@H]3[C@H](O)[C@H](O)CC(=NNC(=O)OCC)[C@@H]3CC[C@H]2C1=O | 0.872 (inactive) | 0.466 | 2.07 | 0.0438 (inactive)
14 | C=C(C)C(=O)OC[C@@H]1CN2[C@@H](CC[C@@H](C)[C@@H]2c2ccc(Br)cc2)C(=O)O1 | 0.0138 (inactive) | 0.175 | 0.693 | -3.29 (inactive)
15 | C[C@@H](ON=C1[C@H]2CCn3c(=O)n(-c4ccccc4)c(=O)n3[C@H]2[C@H](O)[C@@H]2O[C@H]12)c1cn([C@H](CO)Cc2ccccc2)nn1 | 0.764 (inactive) | 0.297 | -0.516 | -2.41 (inactive)
16 | COC(=O)C1=C(C)N(Cc2ccccc2)[C@]23O[C@](C(=O)OC)(C(=O)N2[C@@H]1c1ccccc1)[C@H]1C(=O)N(C)C(=O)[C@H]13 | 0.0247 (inactive) and -0.317 (inactive) | 0.706 and -0.282 | -0.979 and 0.027 | -3.58 (inactive) and -1.73 (inactive)
17 | CC(C)=NOCc1ccc(-c2cn([C@@H]3COC[C@H]3O)nn2)cc1 | 0.364 (inactive) | -0.149 | 1.76 | -0.221 (inactive)
18 | CCOC(=O)NN=C1C[C@@H](O)[C@@H](O)[C@@H]2[C@@H]3C(=O)N(Cc4ccc5c(c4)OCO5)C(=O)[C@@H]3CC[C@@H]12 | 0.483 (inactive) | 0.586 | 0.132 | -0.24 (inactive)
